Screening results from PubChem.
This is a sample that favours compounds with a hit; in the whole collection about 2.7% have one here.
IP6K1 inh: blocks human inositol hexakisphosphate kinase 1; Q92551; IP6K1 kinase, ADP-Glo luminescence, 2 h; stronger effect = lower value; activity change, % (series mostly up to about 58 µM); hit rate 0.81% among 140,000; in the data active = activity change below about -25%
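ADP-Glo luminescence measures ADP made by human IP6K1 during a 2 h RT reaction with ATP/IP6 (mix at 1.3 mM/130 uM); top library doses 57.5 and 19.1 uM final.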
KDM5B inh: blocks human KDM5B histone demethylase activity; KDM5B demethylase, FDH-coupled NADH fluorescence (FDH is formaldehyde dehydrogenase); Potency, µM (series often up to 57.7 µM), most hits filed as inhibitors; hit rate 2.6% among 220,000; active = well fitted inhibition curve with a large enough effect; inconclusive = small, poorly fitted or top-dose-only effect; inactive = no such curve, though single readings can be large or run the other way; also: nearly all actives have a fitted effect of over 70% in size
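Coupled FDH/NAD⁺ fluorescence readout. KDM5BΔAP 200 nM final; compound titration, 10 min RT preincubation; substrate mix 12.5 µM H3K4me3, 25 µM 2-OG, 50 µM Fe(II), 100 µM ascorbate, 0.25 mM NAD⁺, 0.25 U/mL FDH; ΔRFU over 30 min.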
Hits are given with their value; n = inactive; u = inconclusive; x = no result shown.

SMILES	IP6K1 inh	KDM5B inh
CC(C(=O)O)n1cnc2ccccc21 (stereo not given)	x	n
O=C(CN1CCCCC1c1nc2ccccc2s1)NC(=O)Nc1ccc2c(c1)OCCO2 (stereo not given)	x	n
COc1ccc(-c2nc(C)nc3c2CN(C(=O)c2ccccn2)CC3)cc1	n	16µM
CCOC(=O)C1(Cc2ccc(Cl)cc2)CCN(C(=O)c2cc(C)oc2C)CC1	n	32µM
COCCNC(=O)c1cc(Br)cn2ccnc12	n	40µM
CN(C(=O)c1cc(-c2ccccc2F)nc2c1cnn2C)c1ccccc1	n	x
Cn1ncc2c(C(=O)Nc3cccc(C(F)(F)F)c3)cc(-c3ccc(C(F)(F)F)cc3)nc21	n	x
Cc1ccc(CN2CCN(c3cc(NCCO)ncn3)CC2CCO)cc1 (stereo not given)	n	n
COc1ccc(Br)cc1-c1nc(C)c(C(=O)Nc2ccccc2)s1	x	n
CCc1noc(-c2ccn3c(CNC(=O)c4ccoc4)nnc3c2)n1	n	28µM
CCCCCCCCC(=O)Nc1c(C)cccc1CC	x	n
CN(C(=O)c1ccc(-c2nnc3ccc(NC(=O)C4CCC4)cn23)cc1)C1CCCCC1	n	u
COCCN1C(=O)c2ccccc2C(C(=O)Nc2nnc(CC(C)C)s2)C12CCCC2 (stereo not given)	n	n
Cc1ccc(-c2ccc3nnc(CNC(=O)Cc4cccc(F)c4)n3n2)cc1	n	u
CC(Cn1cncn1)NC(=O)c1ccc(S(=O)(=O)NCCO)cc1 (stereo not given)	n	n
Cc1cc(C[C@@H]2COC[C@@H]2NC(=O)c2c(-c3ccccc3)noc2C)on1	n	n
CCc1noc(-c2ccn3c(CNC(=O)c4ccccc4F)nnc3c2)n1	n	n
CCc1noc(-c2cccn3c(CNC(=O)c4cccc(OC)c4)nnc23)n1	n	22µM
Cc1ccccc1CN1Cc2nc(-c3cccc(C(N)=O)c3)ccc2OCC1=O	n	31.6µM
O=C1CCCCC(Cc2ccccc2)(C(=O)N2CCN(c3ccccn3)CC2)N1 (stereo not given)	n	x
O=C1c2cc(N3CCOCC3)nc(-c3cccnc3)c2CN1c1ccccc1	n	39.8µM
CCc1ccc(CNC(=O)c2cc3c(N4CCSCC4)nc(C)cn3n2)cc1	n	32µM
O=C(N[C@H]1CC[C@H](Nc2nccc(-c3cccnc3)n2)C1)c1ccc(O)cc1	n	20µM
Cc1[nH]c2ccc(C(=O)N[C@H]3CCOC[C@H]3C3CCOCC3)cc2c1C	n	n
Fc1ccc(-c2noc([C@@H]3Cc4nc[nH]c4CN3CCCc3ccccc3)n2)cc1Cl	n	u
SMILES	IP6K1 inh	KDM5B inh
COc1ccc(Cl)cc1NC(=O)C(=O)c1c[nH]c2ccccc12	x	n
CC(C)(C)N=C1NN=C(c2c[nH]c3ccccc23)CS1	x	n
CCOc1ccc(OCc2cccc(C(=O)OCC3CCCO3)c2)cc1 (stereo not given)	x	n
O=C(N[C@H]1CO[C@H]2[C@@H]1OC[C@@H]2Nc1nccc(-c2ccc(-c3ccccc3)cc2)n1)c1ccccc1	n	u
COCCNC(=O)C1(C)CCCc2cnc(Nc3ccccc3)nc21 (stereo not given)	n	n
CC(=O)N1CCN(c2nc(-c3ccccc3)nc3ccccc23)CC1	x	n
Cc1ccccc1C1C2=C(CCCC2=O)Nc2nc(SCc3ccc(C(=O)O)cc3)nn21 (stereo not given)	x	n
COc1cc(OC)cc(-c2nc(C3CC(=O)N(c4ccc(C)cc4)C3)no2)c1 (stereo not given)	n	31.6µM
Cc1ccc(-c2ccc3nnc(CNC(=O)C4CCCC4)n3n2)cc1C	n	u
COc1cccc(CN2CCc3nc(C(=O)N4CCOCC4)oc3CC2)c1	n	n
Cc1noc(C)c1[S+](=O)([O-])N1CCc2nc(C(C)C)nc(-c3ccc(O)cc3)c2C1	n	n
O=C1COc2ccc(-c3cccc(O)c3)nc2CN1Cc1ccc(C(F)(F)F)cc1	n	n
CNC(=O)NC(=O)C(C)OC(=O)c1csc(NCc2ccccc2)n1 (stereo not given)	x	n
CC(=O)c1c(C)[nH]c(C(=O)c2oc3ccc(Br)cc3c2C)c1C	x	n
CCNc1ccc2c(cc1=O)[C@@H](NC(C)=O)CCc1cc(OC)c(OC)c(OC)c1-2	x	n
COCCNC(=O)C(NC(=O)c1ccccc1)C1CCN(C(=O)C2CC2)CC1 (stereo not given)	n	18µM
CC(=O)N1CCC(COc2ccc3c(cnn3CC[S+](C)(=O)[O-])c2)CC1	n	n
NC(=O)C(Sc1ccccc1)c1ccccc1 (stereo not given)	x	n
CNC(=O)c1cnn2ncccc12	n	32µM
c1cncc(COc2cc3c(cn2)NCCN(Cc2ccc4[nH]ccc4c2)C3)c1	n	u
CC1(COc2cccnc2)COc2ccc(C(=O)NCC3CCOCC3)cc2N1 (stereo not given)	n	35µM
COc1ccccc1-c1cnc(Nc2ccc(CN3CCN(C)CC3)cc2)c2c1CCO2	n	35.5µM
COc1ccc(-c2nc(N3CCOCC3)cc3c2CN(Cc2cnn(C)c2)C3=O)cn1	n	39.8µM
COc1ccc(CCNC(=O)Cn2ccn3nc(-c4ccccc4)c(CO)c3c2=O)cc1OC	n	u
O=C(Nc1ccc(F)cc1)c1ccc2c(c1)OCCN(C1CCC1)C2	n	31.6µM
SMILES	IP6K1 inh	KDM5B inh
O=C(O)COc1ccccc1/C=C1\C(=O)Nc2ccc(Br)cc21	x	n
Cc1cccc(NC(=O)[C@@H]2COCC(=O)N2Cc2ccc(F)cc2)c1	n	x
COCCN1CCC2(C1)CN(C)c1ccc(C(=O)NCC3CC3)cc12 (stereo not given)	n	35µM
CC(Cc1ccncc1)Nc1nccc(-c2cnn(-c3ccccc3)c2)n1 (stereo not given)	n	32µM
Fc1ccc(/C=N/N=C/c2ccc(F)cc2)cc1	x	n
Cc1cccc(CNC(=O)c2ccc(-c3nnc4ccc(NC(=O)C5CCC5)cn34)cc2)c1	n	28µM
CCN(C(=O)CCC(=O)N1CCc2nc3cc(-c4ccc(OC)cc4)[nH]n3c(=O)c2C1)c1ccccc1	n	7.08µM
COc1ccccc1-c1cccc(CN2CCC(NC(=O)Cc3cccc(Cl)c3)CC2)c1	n	x
COc1ccc(-c2ccc(C(=O)N3CCC(NC(=O)c4ccc(F)cc4)CC3)cc2)nn1	n	x
Cc1ccc(S(=O)(=O)n2cnc3cc(C)c(C)cc32)cc1C	x	n
O=C(NCc1cccc(F)c1)c1nc2c(o1)CCN(Cc1cc(F)ccc1F)CC2	n	31.6µM
CCN1CCN(C(=O)C2CCCN(C(=O)c3ccccc3)CCC(=O)NCC2)CC1 (stereo not given)	n	n
Cn1c(Cn2cccn2)nnc1C1CCCN(C(=O)c2ccoc2)C1 (stereo not given)	n	n
CN1CCN(c2ccc([N+](=O)[O-])c(-n3nc(-c4ccc(Cl)cc4)c4ccccc4c3=O)c2)CC1	x	n
CCn1cc(C(=O)N2CCc3nc(NC)nc(C(=O)N4CCCC4)c3C2)c(C)n1	n	u
O=C(CSc1nc2ccncc2[nH]1)Nc1ccccc1C(F)(F)F	n	n
CN1C(=O)c2cccn2CC1CNC(=O)C1(S(=O)(=O)c2ccc(Cl)cc2)CC1 (stereo not given)	n	n
Cc1cccc(C)c1NC(=O)C1CCCCC1	x	n
Cc1cc(C)c2c(c1)C(=O)c1ccccc1-2	x	n
CC(C)CNC(=O)c1ccc(-c2nnc3ccc(NC(=O)C4CC4)cn23)cc1	n	14µM
